ERG Ets-DNA blk – blocks human ERG Ets domain binding to DNA; P11308; fluorescence polarization, His-ERG Ets domain / labelled DNA; Potency, µM (titrated, usually from 76.9 µM), without a hit: at the top dose FP activity, negative = inhibition, usual class: inhibitors; actives 0.028% (n = 370,000); active = well fitted inhibition curve with a large enough effect in the polarisation, with a control signal flat; inconclusive = small, poorly fitted or top-dose-only effect, or effect the other way, or a change in a side signal; inactive = no such curve, though single readings can be large or run the other way; the % refers to the polarisation;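 note: polarization taken with two DNA probes labelled with fluorescein and Texas red; potency is the fitted concentration of half-maximal effect; % of control where 0% means no effect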
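His-tagged ERG Ets domain (1 uM in the protein solution; 300mM KCl, 50mM Tris-HCl, 1mM EDTA, 1mM DTT, pH 7.5) received compound, then a probe mix of 5 nM fluorescein-DNA and 100nM Texas-615-DNA. Fluorescence polarization was read for both dyes.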
Giardia kill – Giardia lamblia killing | Giardia lamblia trophozoite viability | activity change, % at 7.66 µM, hits read low | actives 0.15% (n = 340,000); in the data active = activity change below about -80%; inconclusive = between about -30% and that limit;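 note: parasites exposed to compound for two days anaerobically before the ATP read; % is set by controls: 0 for no effect and ±100 for the full control effect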
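Compounds were tested on trophozoites seeded at 100 cells/well and held 48 hrs at 37 deg C anaerobically. An ATP-based luminescent kit measured the remaining live cells.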
a7 integrin act – integrin-mediated muscular dystrophy alleviation activation. alpha7betagal myoblasts, beta-gal FDG fluorescence, 48 h. AID 624291. actives 0.064% (n = 350,000). Potency, µM (titrated, usually from 38.3 µM), inactives show top-dose activation, most hits filed as activators;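 note: potency is the fitted concentration of half-maximal effect; 100% = response of the positive control SU9516; nearly all actives have a fitted effect of over 60% in size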
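Alpha7betagal+/- myoblasts (passage 13) were plated 16-24 hr, then exposed to compounds (1:260 dilution of DMSO stock) for 48 hours at 37C. After MPER lysis, β-galactosidase reporter activity was read as FDG fluorescence (ex 480/em 540) after 30 minutes.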
RORg inh – inhibitors of mouse ROR gamma transcriptional activity; AID 2551; P51450; actives 5.4% (n = 310,000); Potency, µM (highest dose often 53.6 µM), for the others: at the top dose activity change, negative = inhibition, usual class: inhibitors; Drosophila S2 Gal4-RORgamma UAS-luciferase reporter, 20 h; note: potency is the fitted concentration of half-maximal effect; % is set by controls: 0 for no effect and ±100 for the full control effect; nearly all actives have a fitted effect of over 60% in size
Target sequence (P51450 whole entry, looked up, the tested form may be a part): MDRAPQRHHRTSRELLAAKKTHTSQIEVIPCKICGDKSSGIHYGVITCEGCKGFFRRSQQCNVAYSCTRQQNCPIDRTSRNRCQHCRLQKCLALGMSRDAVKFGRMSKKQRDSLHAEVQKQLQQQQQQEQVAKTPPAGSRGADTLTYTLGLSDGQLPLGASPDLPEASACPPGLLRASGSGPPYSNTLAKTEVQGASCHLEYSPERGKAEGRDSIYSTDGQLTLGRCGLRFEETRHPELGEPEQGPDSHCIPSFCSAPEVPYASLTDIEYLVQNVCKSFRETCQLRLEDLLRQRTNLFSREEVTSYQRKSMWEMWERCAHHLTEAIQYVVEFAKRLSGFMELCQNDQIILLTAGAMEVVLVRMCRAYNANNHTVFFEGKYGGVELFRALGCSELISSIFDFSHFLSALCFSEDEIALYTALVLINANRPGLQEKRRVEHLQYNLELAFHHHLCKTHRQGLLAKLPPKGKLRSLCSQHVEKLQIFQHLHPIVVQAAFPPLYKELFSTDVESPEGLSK
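Using a luciferase readout, inhibitors were identified by reduced reporter activity in Drosophila cells coexpressing a copper-inducible Gal4–ROR gamma fusion and UAS-driven Photinus luciferase, incubated 20 hr after 700 uM copper sulfate.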
Gal4-VP16 FLuc – Gal4-VP16 reporter inhibition counter-screen | Drosophila S2 Gal4-VP16 UAS-luciferase, luminescence, 20 h | Potency, µM (highest dose often 53.6 µM), inactives show at the highest dose activity, negative = inhibition, most hits filed as inhibitors | actives 3.5% (n = 310,000) | AID 2546;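 note: Gal4-VP16 expression switched on by copper sulfate through the metallothionein promoter; potency is the fitted concentration of half-maximal effect; % is set by controls: 0 for no effect and ±100 for the full control effect; nearly all actives have a fitted effect of over 50% in size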
Active calls of the source: *; i = inactive; ? = inconclusive; nt = no result shown; [ ] = dose if it differs, or a comment. This excerpt belongs to a sample that is enriched for hits. Unless noted, calls come from the whole dose curve; as a rule, active = well fitted curve in the direction sought with a large enough effect; inconclusive = small, poorly fitted or top-dose-only effect, or another doubt; inactive = no such curve, though single readings can be large; an effect the other way counts as inactive or inconclusive.

SMILES	ERG Ets-DNA blk	Giardia kill	a7 integrin act	RORg inh	Gal4-VP16 FLuc
Cc1cc(NC(=O)Nc2ccc(N(C)C)cc2)c2cc(F)cc(F)c2n1	nt	nt	nt	?	6%
CC(=O)OC[C@@H]1O[C@H](C/C=N\OC[C@@H](O)COCc2ccco2)C=C[C@@H]1OC(C)=O	nt	nt	nt	31%[10 µM]	-13%[10 µM]
Cc1ccc(Cn2c(=O)n(Cc3ccccc3Cl)c(=O)c3cccnc32)cc1	-7%	nt	nt	nt	nt
CC1CN(S(=O)(=O)c2ccc(C(=O)Nc3nc(-c4cc5ccccc5o4)cs3)cc2)CC(C)O1 (stereo not drawn)	9%	32	-50%	?	2.8µM*
O=C(N/N=C/c1ccc(Br)s1)c1cccs1	-4%	-2	-19%	3.2µM*	5µM*
O=C(Cn1c(=O)nc(-c2ccccc2F)c2cc(Cl)ccc21)NCCCc1ccccc1	-1%	nt	nt	nt	nt
COc1ccc(NC(=S)NCc2ccc3c(c2)OCO3)cc1	0%	1	12%	13µM*	?
COc1cc(/C=C2/SC(=S)N(CC(=O)O)C2=O)ccc1OCC(=O)Nc1ccc(C)c(C)c1	nt	nt	nt	21%	-7%
CCOC(=O)C1(Cc2cccc(Cl)c2)CCCN(C(=O)c2cc(C(C)C)nn2C)C1 (stereo not drawn)	8%	-18	-22%	?	3%
COc1ccccc1C=NNC(=O)NN=Cc1ccccc1OC	14%	5	-1%	nt	nt
C=C1C2=CC(=O)OC(c3ccoc3)[C@]2(C)CCC1[C@]1(C)C=CC(=O)C(C)(C)C1CC(=O)OC (stereo partly drawn)	nt	nt	nt	34%	-7%
Cc1cc(C)nc(NN2C(=O)C=CC2=O)n1	8%	-17	-7%	?	?
CN(C)c1ccc(C(CNC(=O)Cc2cccc3ccccc23)N(C)C)cc1 (stereo not drawn)	-4%	23	-51%	-10%	-2%
O=[N+]([O-])c1ccccc1/C=N/Nc1nnc(-c2ccccc2)c(-c2ccccc2)n1	-2%	0	-13%	3.2µM*	3.2µM*
COC(=O)c1c(C)nc(C)c(C(=O)OC)c1-c1ccccc1[N+](=O)[O-]	nt	nt	nt	-11%	-18%
CCCN1CNc2c(c(=O)[nH]c(=S)n2CCc2cc(Cl)ccc2Cl)C1	nt	i	nt	nt	nt
Cc1cc(C)c2oc(-c3ccc(C)c(NC(=S)NC(=O)c4cccs4)c3)nc2c1	1%	7	-2%	2µM*	?
COc1ccc(NC(=O)Cn2c(=O)oc3cc(S(=O)(=O)N4CCCCC4C)ccc32)cc1 (stereo not drawn)	-15%	nt	nt	nt	nt
C=C(C)CNC(=S)Nc1cccc2cnccc12	-10%	-7	-25%	-18%	-23%
O=C(NNC1=C(C(=O)C(F)(F)F)CCC1)c1ccccc1Cl	4%	-8	-22%	5.6µM*	6.3µM*
COc1ccc(-c2nn(-c3ccccc3)cc2/C=N/NC(N)=S)cc1OC	7%	-4	25%	1.1µM*	1µM*
CCNC(=S)N/N=C/c1cccc(C)c1	-3%	-6	2%	0.89µM*	0.89µM*
O=C(N/N=C/c1ccc2c(c1)OCO2)c1ccc(NC(=O)c2ccc(F)cc2)cc1	2%	-3	?	10µM*	0%
COc1cc(-c2nc3ccccn3c2NCC2CCCO2)ccc1O (stereo not drawn)	-1%	0	-4%	14µM*	22%
Cc1[nH]n(-c2ccccc2)c(=O)c1/C=C1/C=c2ccccc2=N1	6%	3	-110%	31%	?
SMILES	ERG Ets-DNA blk	Giardia kill	a7 integrin act	RORg inh	Gal4-VP16 FLuc
O=[N+]([O-])c1ccc(CSc2ccccn2)cc1	2%	-5	-6%	30%	3%
COc1ccc(NC(=S)NC2CC3CCC2C3)c(OC)c1 (stereo not drawn)	-10%	-24	7%	5µM*	11µM*
COc1ccc(-c2nnc(SCC(=O)NCc3ccco3)o2)cc1	nt	11	-18%	0.56µM*	?
Cc1ccc(C)c(-c2cc(C(=O)Nc3nccs3)c3ccccc3n2)c1	-8%	0	1%	13µM*	?
CN1CCN(C(=O)c2ccc3c(=O)n(CCc4ccccc4)c(=S)[nH]c3c2)CC1	-5%	8	7%	nt	nt
O=C(NC(=S)Nc1ccc(N2CCCC2)cc1)c1ccc(F)cc1	-10%	-16	-19%	2.5µM*	5.6µM*
CC(=O)N1CCN(c2ccc(NC(=O)c3ccc([N+](=O)[O-])o3)cc2Cl)CC1	5%	-81*	-80%	-27%	?
Cc1nnc(NC(=O)CCC2CCCCC2)s1	nt	nt	10%	nt	nt
C/C(CC(=O)Nc1ccc(N(C)C)cc1)=N\NC(=O)c1ccc(F)cc1	-9%	24	8%	1.8µM*	?
O=C(N/N=C/c1ccc(N2CCOCC2)o1)c1ccccc1[N+](=O)[O-]	-10%	6	10%	13µM*	?
O=C(N/N=C/c1ccncc1)c1cc([N+](=O)[O-])cc([N+](=O)[O-])c1	-4%	9	0%	-33%	-11%
CCc1ccc(CN(Cc2cn[nH]c2-c2ccc(OC)cc2)C(=O)Nc2ccc(C)c(F)c2)cc1	8%	nt	nt	nt	nt
CCc1ccccc1NC(=S)NCCSc1ccc(Cl)cc1	3%	6	-7%	1.1µM*	7.1µM*
COc1cccc(-c2nc(SCc3cccc(Br)c3)n3[nH]c(=O)cc3n2)c1	-8%	nt	nt	nt	nt
Cc1ccc(S/C(=N/S(=O)(=O)c2ccc(Cl)cc2)c2ccccc2)cc1	nt	-1	nt	nt	nt
COc1ccc(-n2nc([N+](=O)[O-])c(=NC3CCN(Cc4ccccc4)CC3)n2O)cc1	1%	-82*	0%	-1%	-20%
COc1cc(/C=N/NC(=S)Nc2cccc(Cl)c2C)ccc1OCC(=O)N1CC(C)OC(C)C1 (stereo not drawn)	4%	9	-28%	1.6µM*	2.5µM*
Cc1ccc(S(=O)(=O)CNC(=S)c2cccc(Cl)c2)cc1	-3%	-10	-31%	22µM*	?
COc1ccc(C(=O)NNC(=S)NC(=O)c2ccc(F)cc2)cc1Br	-14%	26	-10%	nt	nt
